# Test results taken from PubChem BioAssay AID463173 (ICCB-Longwood Screening Facility, Harvard Medical School, 2010).
# The whole screen tested about 52,000 compounds, of which about 4,300 (8.3%) were called active. This is one part of a sample in which actives are shown more often than they occur. A number with no mark means an inactive call. Cut-off read from the data, not from the text of the source: active = survival mostly below about 52% (no sharp cut-off); inactive = mostly above about 56%.
# Tested on: DeltatarO mutant
# Test: S. aureus survival, RN4220 and DeltatarO strains – OD600, teichoic acid synthesis inhibitors, primary screen (AID 463173)
# Conditions: S. aureus RN4220 wild type/DeltatarO growth, OD600, 18 h, active compounds read low, screened at 18.75 µg/mL (by protocol)
row,Compound,survival
1,Cc1cc(NC(=O)c2ccccc2Cl)ccc1NC(=O)c1ccccc1,77%
2,CCOc1ccc(N2CC(c3nc4ccccc4n3CCCOc3ccc(OC)cc3)CC2=O)cc1 (centres undefined),44% (active)
3,O=C(c1noc2c1CCCCC2)N1CCN(c2ccc(Cl)cc2)CC1,98%
4,c1cn(CCCNc2ncnc3sc4c(c23)CCCCC4)cn1,65%
5,COc1ccc(OC)c(NC(=O)CCn2cccn2)c1,47% (active)
6,Cc1cc(Br)cc2c1N(Cc1ccccc1OC(C)C)C(=O)C2=O,22% (active)
7,COc1ccc(Cl)cc1NS(=O)(=O)c1ccc2c(c1)NC(=O)CC(=O)N2,88%
8,O=C(NCCc1ccccc1)c1ccc2c(c1)N(Cc1ccccc1Cl)C(=O)c1ccccc1S2,94%
9,Cc1ccc(CSC2=Nc3ccccc3C3=NC(CCC(=O)N4CCN(c5ccccc5)CC4)C(=O)N23)cc1 (centres undefined),85%
10,Cc1cccc(NC(=O)c2cc(S(=O)(=O)NCCc3ccccc3)ccc2F)c1C,73%
11,CCOC(=O)c1cnc2ccccc2c1NCCCO,104%
12,CC(=O)OC1CC(C)N(C(=O)c2ccccc2)c2ccc(C)cc21 (centres undefined),67%
13,Cc1cc2c(cc1S(=O)(=O)NCc1ccccc1Cl)OCCN2C,106%
14,COc1ccc(C(=O)Oc2c(Sc3ccc(C)cc3)c(C)nn2C(C)(C)C)cc1OC,115%
15,Cc1ccc(Cn2c(=O)n(CCc3ccccc3)c(=O)c3c(C)c(C)sc32)cc1,24%
16,O=C(c1cc2sccc2n1Cc1ccccc1)N(Cc1ccco1)Cc1cccs1,96%
17,CC1CCCN(C(=O)CCS(=O)(=O)c2cc3c(cc2Cl)NC(=O)CO3)C1 (centres undefined),84%
18,CCOc1ccc(C(=O)Nc2ccc(OCc3cc(=O)n4cccc(C)c4n3)cc2)cc1,55%
19,COc1ccccc1CNC(=O)c1c2c(nc3ccccc13)C(=O)N(C1CCCCC1)C2,99%
20,CCc1ccc(CNC(=O)C2CCN(c3nnc(-n4c(C)ccc4C)s3)CC2)cc1,86%
21,CN(Cc1ccc(F)cc1)S(=O)(=O)c1nnc(NC(=O)c2ccc(F)cc2)s1,81%
22,CCOC(=O)N1CCC(NC(=O)c2ccc3c(c2)N(Cc2cc(C)ccc2C)C(=O)c2ccccc2S3=O)CC1 (centres undefined),42% (active)
23,COc1ccc(-c2csc3nc(-c4ccc(C)cc4)oc(=O)c23)cc1OC,63%

row,Compound,survival
1,Cc1ccc(NC2=CC(c3ccccc3F)N(c3ccc(C)cc3)C2=O)cc1 (centres undefined),49%
2,Cc1cccc(OCCCn2c(CCNC(=O)C(C)(C)C)nc3ccccc32)c1,77%
3,Cc1ccc(-n2nc3c(=O)n(C(C)C(=O)NCc4ccco4)nc(C)c3c2C)cc1 (centres undefined),47% (active)
4,CC(C)OCCCn1c(SCC(=O)c2ccccc2)nc2c(sc3ccccc32)c1=O,88%
5,Cc1ccc(C(=O)NCCSc2c(C)[nH]c3ccccc23)cc1C,55%
6,CCCCOc1ccc(C(=O)Nc2ccc3c(c2)CCCN3C(=O)c2cccs2)cc1,83%
7,O=C(CSc1cn(CC(=O)N2CCCCC2)c2ccccc12)NCc1ccccc1Cl,74%
8,CCOC(=O)c1c(NC(=O)COc2cccc(C)c2C)sc2c1CCCCC2,64%
9,CCOC(=O)c1c(-c2ccc(C)cc2)csc1NC(=O)c1cc(-c2ccc(C)c(F)c2)on1,55%
10,COc1ccc(C2C=C(c3cccc(OC)c3)Nc3c(C(=O)Nc4ccccc4)cnn32)cc1 (centres undefined),52%
11,CCC(Cn1nnc2ccccc2c1=O)NC(=O)Nc1ccc(C)cc1 (centres undefined),55%
12,COc1ccc(NC(=O)c2ccco2)cc1NC(=O)COc1cc(C)ccc1C(C)C,63%
13,Cc1cc(NC(=O)CCc2nc3cccnc3n2Cc2cccs2)ccc1Br,50%
14,CC(=O)Nc1ccc(S(=O)(=O)N2CCN(Cc3ccccc3Cl)CC2)cc1,62% (active)
15,O=C(OCc1cc(=O)n2nc(-c3cccs3)sc2n1)c1cccc(F)c1,77%
16,CCc1ccccc1NC(=O)N1CCN(c2cc(-c3noc(C)n3)ccc2C)CC1,134%
17,Cc1cc(N2CCN(C)CC2)nc2ccc(NC(=O)Nc3ccccc3)cc12,65%
18,CCOC(=O)c1c(-c2ccccc2)csc1NC(=O)c1cc(-c2ccc(F)cc2)on1,66%
19,CCOC(=O)c1c(NC(=O)c2ccccc2C)sc2c1CCCC2,12% (active)
20,CCc1cccc(NC(=O)Cc2nc(-c3ccc(OC)cc3)no2)c1,77%
21,CC1(C(=O)NC2CCCCC2)Cc2ccccc2C(=O)N1Cc1ccccc1Cl (centres undefined),43% (active)
22,Cc1ccccc1C(=O)Nc1nnc(S(=O)(=O)N(C)Cc2ccccc2)s1,75%
23,Cc1cccc(Nc2nnc(-c3ccc(C)c(S(=O)(=O)N4CCCCC4)c3)c3ccccc23)c1,104%

row,Compound,survival
1,COCCNC(=O)Cn1nc(C)c2c(C)n(-c3ccc(C)cc3)nc2c1=O,135%
2,CSc1nc2c([nH]c3ccccc32)c(=O)n1-c1ccc(C)cc1,87%
3,COc1ccccc1NC(=O)Cn1c(=O)n(Cc2ccccc2)c(=O)c2sc3ccccc3c21,68% (active)
4,O=C1CCN(C(=O)/C=C/c2ccccc2)c2ccccc21,88%
5,COc1cc(NC(=O)C2CCN(c3nnc(C)c4c(C)n(-c5ccccc5)nc34)CC2)cc(OC)c1,87%
6,CCN1CCN(c2oc(/C=C/c3cc(OC)c(OC)c(OC)c3)nc2C#N)CC1,72%
7,Cc1ccc(S(=O)(=O)Cc2ccc(C(=O)N3CCN(c4cccc(Cl)c4)CC3)o2)cc1,75%
8,CCOC(=O)c1ccccc1NC(=O)CSc1ccc(-c2sc(-c3ccccc3)nc2C)nn1,34%
9,CCc1c(C)nc2nncn2c1NCc1ccccc1,85%
10,CCN(CC)C(=O)/C(=C\c1ccc(OC)c(OC)c1)n1ccccc1=O,103%
11,COc1ccc(NC(=O)C(NC(=O)Cc2cccs2)c2ccc(OC)cc2)cc1 (centres undefined),137%
12,CCOc1ccccc1CNC(=O)c1ccc(Cn2c(=O)c3cccn3c3cccnc32)cc1,44% (active)
13,CC(CNC(=O)c1ccc(Cn2c(SCc3ccccc3)nc3cccnc32)cc1)c1ccccc1 (centres undefined),69%
14,COc1ccc(C(=O)NCC(c2cccnc2)N2CCc3ccccc3C2)cc1 (centres undefined),77%
15,Cc1ccc(Cn2ccc(NC(=O)c3cc(-c4ccc(Cl)c(Cl)c4)on3)n2)cc1,45% (active)
16,Cc1oc2ccc(O)c(CN3CCCC3)c2c1C(=O)Nc1cccc(Cl)c1C,71%
17,O=C(NCCN1CCCC1)c1ccc(Cl)cc1,98%
18,CC1=CCC2C(=O)N(C3CCCCC3)C(=O)C2C1 (centres undefined),79%
19,CC(Oc1ccccc1)C(=O)Nc1ccc(OCc2cc(=O)n3ccsc3n2)cc1 (centres undefined),76%
20,Cc1nc2c3ccccc3nc(NNC(=O)CCC(=O)N3CCN(c4cc(Cl)ccc4C)CC3)n2n1,55% (active)
21,Nc1nonc1-c1nc2ccccc2n1CC(=O)Nc1ccccc1C(=O)O,45% (active)
22,COc1cc2c(C(=O)N3CCN(c4ccc(C)cc4)C(C)C3)cn(CC(C)C)c(=O)c2cc1OC (centres undefined),47%
23,CCOc1ccc(CNC(=O)Nc2ccc3c(c2)N(C)C(=O)c2ccccc2S3)cc1,75%

row,Compound,survival
1,Cc1ccc(S(=O)(=O)Nc2nc(C)c(NC(=O)NC3C=NN=C3)s2)cc1,90%
2,O=S(=O)(NCC(c1cccs1)S(=O)(=O)c1ccccc1)c1ccccc1 (centres undefined),115%
3,COc1cccc(NC(=O)c2cn(C3CCCCC3)c(=O)c3c2c2ccccc2n3C)c1,75%
4,C=Cc1ccc(COc2ccc3oc(-c4ccccc4)c(C(=O)OCC)c3c2)cc1,45% (active)
5,CC(=O)N1c2ccccc2Sc2ccccc21,102%
6,COc1ccc(Br)cc1S(=O)(=O)Nc1cc(-c2cn3ccccc3n2)ccc1C,43% (active)
7,COc1ccccc1-c1ccnc2[nH]n(-c3ccccc3)c(=O)c12,64%
8,CC(C)NC(=O)N1[C@H](c2cccs2)[C@@H](C)C(=O)[C@@H](C)[C@@H]1c1cccs1,51%
9,O=C(Nc1ccccc1)C1CCN(C(=O)c2cccs2)CC1,67% (active)
10,COc1cccc(NC(=O)Cn2c(=O)n(Cc3ccccc3)c(=O)c3ccccc32)c1,125%
11,CCc1ccccc1NC(=O)Cn1c(=O)c2cccn2c2ccc(F)cc21,83%
12,CCOC(=O)c1c(S(=O)(=O)N2CCCC(C(=O)Nc3cccc(C)n3)C2)c(C)n(C)c1C (centres undefined),87%
13,COc1cc(OC)cc(N2C(=O)CSC23C(=O)Nc2ccccc23)c1 (centres undefined),99%
14,CC(=O)c1cc2c(cc1N/C(=N/S(=O)(=O)c1ccccc1)c1ccc(Cl)cc1)OCO2,0% (active)
15,Cc1cccc(COc2ccc(-c3cc(C(F)(F)F)n4nc(C)cc4n3)cc2)c1,9% (active)
16,COc1ccc(NC(=O)CSc2cc(-c3ccccc3)nc(C)n2)cc1,94%
17,Cc1nc2c3ccccc3nc(NNC(=O)CCC(=O)N3CCN(c4cccc(C(F)(F)F)c4)CC3)n2n1,57%
18,COc1ccc(N2C(=O)CSC23C(=O)N(CC(=O)NC2CCCCC2)c2ccccc23)cc1 (centres undefined),83%
19,O=C(c1ccc2c(c1)N(Cc1c(F)cccc1Cl)C(=O)c1ccccc1S2)N1CCCC1,74%
20,CCc1c(C)sc(NC(=O)c2cc(-c3ccc(OC)cc3)on2)c1C#N,50% (active)
